From ChEMBL document CHEMBL3988442, “University of Dundee, Small-Polar-MMV Screening Library” (2021)

Biological target: T1, Methionyl-tRNA synthetase, putative (Leishmania donovani (strain BPK282A1)) (UniProt E9BF75)
T1 sequence (whole entry): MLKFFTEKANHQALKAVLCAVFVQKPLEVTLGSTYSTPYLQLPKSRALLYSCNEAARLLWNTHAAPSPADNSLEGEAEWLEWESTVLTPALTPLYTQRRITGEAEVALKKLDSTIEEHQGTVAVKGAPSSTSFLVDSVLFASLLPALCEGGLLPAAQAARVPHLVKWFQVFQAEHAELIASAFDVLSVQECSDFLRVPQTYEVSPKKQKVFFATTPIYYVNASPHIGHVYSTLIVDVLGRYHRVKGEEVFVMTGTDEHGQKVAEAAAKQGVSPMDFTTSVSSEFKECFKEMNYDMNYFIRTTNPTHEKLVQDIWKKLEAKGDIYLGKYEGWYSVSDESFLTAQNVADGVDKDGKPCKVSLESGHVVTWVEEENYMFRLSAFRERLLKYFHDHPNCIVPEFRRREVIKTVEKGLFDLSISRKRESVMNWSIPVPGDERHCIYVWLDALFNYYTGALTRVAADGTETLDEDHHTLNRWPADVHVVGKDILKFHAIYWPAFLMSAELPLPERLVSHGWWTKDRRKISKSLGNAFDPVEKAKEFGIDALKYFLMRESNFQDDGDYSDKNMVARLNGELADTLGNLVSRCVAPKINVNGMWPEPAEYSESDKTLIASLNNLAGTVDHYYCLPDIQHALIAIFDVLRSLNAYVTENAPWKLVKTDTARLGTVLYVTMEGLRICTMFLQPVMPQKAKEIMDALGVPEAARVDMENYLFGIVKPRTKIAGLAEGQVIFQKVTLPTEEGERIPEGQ
Assay: Leishmania donovani Methionine tRNA synthetase (LdMetRS):v7. Dose response assay
Format: functional
Parameters: conc 80 nM, time 150 minutes

SMILES: Clc1cc(Cl)cc(NCc2ccccn2)c1
- PXC50 (BOTTOM 0.466583915, HILLSLOPE 0.636268233, MAX_EFFECT 51.05162524, TOP 100.0): 2.71

SMILES: OCCNc1ccnc(Nc2ccc(F)c(F)c2)n1
- PXC50 (BOTTOM 2.684604701, HILLSLOPE 0.866541634, MAX_EFFECT 62.24299065, TOP 102.5858947): 4.2

SMILES: Cn1ncc2c(NC3CCOC3)nc(Nc3ccc(F)c(F)c3)nc21 (stereo not given)
- PXC50 (BOTTOM 7.395126545, HILLSLOPE 0.941646955, MAX_EFFECT 86.79245283, TOP 90.65244752): 5.1

SMILES: Cn1ncc2c(NCCO)nc(Nc3cccc(F)c3)nc21
- PXC50 (BOTTOM 8.925751042, HILLSLOPE 1.252459196, MAX_EFFECT 66.66666667, TOP 81.92338456): 4.47

SMILES: Clc1cc(Cl)cc(NCc2ccncc2)c1
- PXC50 (BOTTOM -1.202484297, HILLSLOPE 0.574759938, MAX_EFFECT 66.34799235, TOP 100.0): 3.3

SMILES: C[C@H](CO)Nc1ccnc(Nc2ccc(F)c(F)c2)n1
- PXC50 (BOTTOM -1.459719323, HILLSLOPE 0.865053746, MAX_EFFECT 69.36416185, TOP 100.0): 4.44

SMILES: Clc1cc(Cl)cc(NCc2ncc[nH]2)c1
- PXC50 (BOTTOM -1.539697056, HILLSLOPE 1.029999783, MAX_EFFECT 60.61185468, TOP 100.0): 2.93

SMILES: OCCNc1ccnc(Nc2cccc(C(F)(F)F)c2)n1
- PXC50 (BOTTOM -3.630779809, HILLSLOPE 0.738811655, MAX_EFFECT 60.88631985, TOP 100.0): 4.28

SMILES: Clc1cc(Cl)cc(NCc2cccnc2)c1
- PXC50 (BOTTOM -6.720584862, HILLSLOPE 0.561777258, MAX_EFFECT 60.61185468, TOP 100.0): 3.18

SMILES: Cc1noc(CCNc2nc(NCCO)c3cnn(C)c3n2)n1
- PXC50 (MAX_EFFECT 0.580270793): < 4

SMILES: CN(CCO)c1ccnc(Cl)n1
- PXC50 (MAX_EFFECT 1.682242991): < 4

SMILES: Cn1cc(C(=O)N2CCc3ccccc32)c2ccccc21
- PXC50 (MAX_EFFECT 1.851851852): < 4

SMILES: Cn1ncc2c(NC3COC3)nc(Nc3ccc(F)c(F)c3)nc21
- PXC50 (MAX_EFFECT 2.264150943): < 4

SMILES: NS(=O)(=O)c1cccnc1Nc1cccc(O)c1
- PXC50 (MAX_EFFECT 3.333333333): < 4

SMILES: C[C@H](CO)Nc1nccc(Cl)n1
- PXC50 (MAX_EFFECT 4.672897196): < 4

SMILES: COc1ccccc1NC(=O)Nc1nn(C)c2ccccc12
- PXC50 (MAX_EFFECT 5.420560748): < 4

SMILES: Cn1ncc2c(NCCO)nc(N3CCOCC3)nc21
- PXC50 (MAX_EFFECT 5.69259962): < 4

SMILES: Cn1c(NC(=O)Nc2ccccc2Cl)nc2ccccc21
- PXC50 (MAX_EFFECT 5.925925926): < 4

SMILES: CN1CCN(c2nc(NCCO)c3cnn(C)c3n2)CC1
- PXC50 (MAX_EFFECT 6.165703276): < 4

SMILES: COC(=O)c1ccc(OC)c(NC(=O)N2CCCc3ccccc32)c1
- PXC50 (MAX_EFFECT 6.79245283): < 4

SMILES: NS(=O)(=O)c1cccnc1NC1CCCCC1
- PXC50 (MAX_EFFECT 6.986027944): < 4

SMILES: OCCCNc1ccnc(Cl)n1
- PXC50 (MAX_EFFECT 7.32177264): < 4

SMILES: Cn1ncc2c(NCCO)nc(NCCCO)nc21
- PXC50 (MAX_EFFECT 7.543520309): < 4

SMILES: CCn1c(NC(=O)Nc2ccccc2C)nc2ccccc21
- PXC50 (MAX_EFFECT 7.777777778): < 4

SMILES: Cn1ncc2c(NCCO)nc(NCC3CCCO3)nc21 (stereo not given)
- PXC50 (MAX_EFFECT 7.969639469): < 4

SMILES: CN(CCO)c1nc(NCCO)c2cnn(C)c2n1
- PXC50 (MAX_EFFECT 9.248554913): < 4

SMILES: CN(C)c1nc(NCCO)c2cnn(C)c2n1
- PXC50 (MAX_EFFECT 10.24667932): < 4

SMILES: c1ccc(-c2nc(N3CCOCC3)c3sccc3n2)cc1
- PXC50 (MAX_EFFECT 16.2962963): < 4

SMILES: Cn1ncc2c(NCCO)nc(NC3CCOCC3)nc21
- PXC50 (MAX_EFFECT 17.34104046): < 4

SMILES: COc1ccccc1NC(=O)Nc1nn(C)c2cccc(OC)c12
- PXC50 (MAX_EFFECT 17.77777778): < 4

SMILES: Clc1cc(Cl)cc(CNCC2CCOCC2)c1
- PXC50 (MAX_EFFECT 17.78202677): < 2.7

SMILES: Cc1cnn(C)c1CNCc1cc(Cl)cc(Cl)c1
- PXC50 (MAX_EFFECT 20.07648184): < 2.7

SMILES: Clc1cc(Cl)cc(CNCc2c[nH]cn2)c1
- PXC50 (MAX_EFFECT 24.66539197): < 2.7

SMILES: C[C@H](CO)Nc1ccnc(Nc2cccc(F)c2)n1
- PXC50 (MAX_EFFECT 26.58959538): < 4

SMILES: Cn1ncc2c(N3CCCCC3)nc(Nc3ccccc3)nc21
- PXC50 (MAX_EFFECT 27.40740741): < 4

SMILES: Oc1ccccc1-c1nc(Nc2ccccc2Cl)c2ccccc2n1
- PXC50 (MAX_EFFECT 30.74074074): < 4

SMILES: CCNc1nc(C#N)nc(Nc2ccccc2)n1
- PXC50 (MAX_EFFECT 38.88888889): < 4

SMILES: C[C@@H](CO)Nc1ccnc(Nc2ccc(F)c(F)c2)n1
- PXC50 (MAX_EFFECT 40.46242775): < 4

SMILES: NS(=O)(=O)c1cccnc1Nc1ccc(F)c(F)c1
- PXC50 (MAX_EFFECT -0.759013283): < 4

SMILES: Cn1ncc2c(NCCO)nc(Nc3cccc(Cl)c3)nc21
- PXC50 (BOTTOM 2.482705833, HILLSLOPE 1.074607965, MAX_EFFECT 81.43133462, TOP 87.71460066): 5.07

SMILES: Cn1ncc2c(NC3CCCC(O)C3)nc(Nc3ccc(F)c(F)c3)nc21 (stereo not given)
- PXC50 (BOTTOM 4.828241924, HILLSLOPE 1.003842691, MAX_EFFECT 77.73584906, TOP 90.35664451): 4.76

SMILES: Clc1cc(Cl)cc(NCc2c[nH]cn2)c1
- PXC50 (BOTTOM -1.936831904, HILLSLOPE 1.590281355, MAX_EFFECT 96.5583174, TOP 100.0): 3.41

SMILES: COc1cc(Nc2ncccc2S(N)(=O)=O)cc(C(F)(F)F)c1
- PXC50 (MAX_EFFECT 0.199600798): < 4

SMILES: NS(=O)(=O)c1cccnc1Nc1cccc(F)c1
- PXC50 (MAX_EFFECT 1.518026565): < 4

SMILES: NS(=O)(=O)c1cccn2c1nc1cccnc12
- PXC50 (MAX_EFFECT 1.851851852): < 4

SMILES: CN(C)CCNc1nc(NCCO)c2cnn(C)c2n1
- PXC50 (MAX_EFFECT 2.277039848): < 4

SMILES: C[C@@H](CO)Nc1nccc(Nc2ccc(F)c(F)c2)n1
- PXC50 (MAX_EFFECT 2.697495183): < 4

SMILES: COC(=O)c1ccc(OC)c(NC(=O)N2CCOc3ccccc32)c1
- PXC50 (MAX_EFFECT 3.018867925): < 4

SMILES: C[C@@H](CO)Nc1ccnc(Cl)n1
- PXC50 (MAX_EFFECT 3.177570093): < 4

SMILES: Cn1ncc2c(NCCO)nc(NCCO)nc21
- PXC50 (MAX_EFFECT 3.795066414): < 4

SMILES: Cn1ncc2c(NCCO)nc(NCc3ccccc3)nc21
- PXC50 (MAX_EFFECT 4.528301887): < 4

SMILES: COc1ccccc1NC(=O)Nc1cnccc1OC
- PXC50 (MAX_EFFECT 4.905660377): < 4

SMILES: COc1ccc(Nc2ncccc2S(N)(=O)=O)cc1C(F)(F)F
- PXC50 (MAX_EFFECT 5.780346821): < 4

SMILES: COC(=O)c1ccc(OC)c(NC(=O)Nc2ccccc2OC)c1
- PXC50 (MAX_EFFECT 5.794392523): < 4

SMILES: NS(=O)(=O)c1cccnc1Nc1cc(C(=O)O)cc(C(F)(F)F)c1
- PXC50 (MAX_EFFECT 6.165703276): < 4

SMILES: COc1ccccc1NC(=O)Nc1ccn(C)n1
- PXC50 (MAX_EFFECT 6.168224299): < 4

SMILES: N#Cc1c(N)nc(-c2ccccc2)nc1C(F)(F)F
- PXC50 (MAX_EFFECT 6.666666667): < 4

SMILES: NS(=O)(=O)c1cccnc1NC1CCCC1
- PXC50 (MAX_EFFECT 6.986027944): < 4

SMILES: NS(=O)(=O)c1cccnc1Nc1cc(O)ccn1
- PXC50 (MAX_EFFECT 7.407407407): < 4

SMILES: Cc1cc(CNc2cc(Cl)cc(Cl)c2)no1
- PXC50 (MAX_EFFECT 7.456978967): < 2.7
